Reference: PubChem BioAssay (EPA / NIEHS)
Where a structure was tested more than once in an assay, its records may differ in their call. The source made the active and inactive calls. Rule for the calls: active = hit-call score of the fitted dose curve at least 0.9, where 1 is the maximum; inactive = score below 0.9.

Assay: ATG_DR4_LXR_CIS: Attagene CIS-FACTORIAL HepG2 Assay for human Liver X Receptor (LXR), DR4 submotif (AID 2282929)
Details: HepG2 Attagene DR4 cis-reporter, mRNA transcription; actives raise or lower the signal
Method: ATG_CIS is a cell-based, multiplexed-readout assay that uses HepG2, a human liver cell line, with measurements taken at 24 hours after chemical dosing in a 24-well plate.ATG_DR4_LXR_CIS is one of 52 assay component(s) measured or calculated from the ATG_CIS assay. It is designed to make measurements of mRNA induction, a form of inducible reporter, as detected with fluorescence intensity signals by Reverse transcription polymerase chain reaction (RT-PCR) and Capillary electrophoresis technology.Data from the assay component ATG_DR4_LXR_CIS was analyzed into 1 assay endpoint. This assay endpoint, ATG_DR4_LXR_CIS, was analyzed with bidirectional fitting relative to DMSO as the negative control and baseline of activity. Using a type of inducible reporter, measures of mRNA for gain or loss-of-signal activity can be used to understand the reporter gene at the transcription factor-level as they relate to the gene NR1H2 and NR1H3. Furthermore, this assay endpoint can be referred to as a primary readout, because this assay has produced multiple assay endpoints where this one serves a reporter gene function. To generalize the intended target to other relatable targets, this assay endpoint is annotated to the nuclear receptor intended target family, where the subfamily is non-steroidal.
Human liver HepG2 cells are transiently transfected with multiple reporter transcription units (MRTUs) in 6-well plates using FuGene 6 reagent (Roche; 3 ml FuGene/1 mg DNA). The MRTU constructs are regulated by a cis-regulating element (promoter). […] A major difference between the CIS and TRANS system is that in CIS activities of endogenous TFs are measured, whereas the TRANS assay evaluates changes in activities of exogenous, chimeric NR-Gal4 proteins. […] At the end of 24 hour incubation, total RNA was isolated using TriZol reagent (Invitrogen). The isolated RNA is then reverse-transcribed using oligo(dT) primer and Mo-MLV reverse transcriptase (Invitrogen) with DNAse I (Ambion) treatment for 30 min. The one-tenth of the produced cDNA was amplified by PCR using Taq DNA polymerase (Invitrogen) and two reporter sequence-specific primers. The PCR products were fluorescently labeled by primer extension with 6-arboxyfluorescein (6-FAM) 5'-labeled reporter sequence-specific primer (2 min at 95 C, 20 s at 68 C and 10 min at 72 C) and these products were digested with 5U of HpaI (New England Biolabs) for 2h at 37 C. The fragments were purified using Qiaquick PCR columns (Qiagen), analyzed on an ABI 3130xL genetic analyzer (Applied Biosystems) with peak positions identified by using a set of X-rhodamine (ROX)-labeled MapMarker1000 molecular weight standards (BioVentures). The raw capillary electrophoresis data was processed using Attagraph software (Attagene).

Compound | AC50 | outcome
COC(=O)C(F)(F)C(F)(F)OC(F)(C(F)(F)F)C(F)(F)OC(F)=C(F)F (stereo not given) | 20.2 µM (active) | inactive
CC1(C)CN=C(NN=C(/C=C/c2ccc(C(F)(F)F)cc2)/C=C/c2ccc(C(F)(F)F)cc2)NC1 | 8.29 µM (active) | 
Nc1ccc(Sc2ccc(N)cc2)cc1 |  | inactive
c1ccc2c(c1)Nc1ccccc1S2 |  | inactive
CC(=O)c1ccc(-c2ccccc2)cc1 |  | inactive
Cn1[nH]nnc1=S |  | inactive
CCOP(=S)(Oc1ccc([N+](=O)[O-])cc1)c1ccccc1 (stereo not given) | 28.4 µM (active) | 
O=P(OCC(Br)CBr)(OCC(Br)CBr)OCC(Br)CBr (stereo not given) | 8.35 µM (active) | 
N#Cc1cc([N+](=O)[O-])ccc1N |  | inactive
CNC(=O)Oc1ccc(N(C)C)c(C)c1 |  | inactive
CC(C)(C)OOC(C)(C)C |  | inactive
CCC1(c2ccccc2)C(=O)N=C(O)NC1=O (stereo not given) |  | inactive
CCN(CC)c1ccccc1 |  | inactive
C=CC(=O)OCC(CC)(COC(=O)C=C)COC(=O)C=C | 16.8 µM (active) | 
CCN(CC)C1CCCCC1 |  | inactive
OCC(F)(F)OC(F)(F)C(F)(F)OC(F)(F)C(F)(F)OC(F)(F)CO |  | inactive
O=NN1CCCC1 |  | inactive
O=C(O)C(Cl)Cl |  | inactive
O=[N+]([O-])c1ccc(Cl)c(Cl)c1 |  | inactive
CCOC(=O)c1ccccc1C(=O)OCC |  | inactive

Compound | AC50 | outcome
OCC(F)(F)OC(F)(F)C(F)(F)OC(F)(F)CO |  | inactive
Clc1ccc(Oc2ccccc2)cc1 |  | inactive
ClC(Cl)(Cl)c1ccccc1 |  | inactive
FC(F)(F)c1ccc(Cl)cc1 |  | inactive
O=P1(N(CCCl)CCCl)NCCCO1 (stereo not given) |  | inactive
COP(=O)(CCC(=O)NCO)OC |  | inactive
c1cc2c3c(cccc3c1)CC2 |  | inactive
C/C(=N\NC(=O)Nc1cc(F)cc(F)c1)c1ncccc1C(=O)O |  | inactive
CCOP(=S)(OCC)SCSc1ccc(Cl)cc1 |  | inactive
CC(Cl)CN(C)C (stereo not given) |  | inactive
O=C(CBr)OCc1ccccc1 |  | inactive
CC(=O)CCc1ccc2c(c1)OCO2 |  | inactive
O=c1[nH]c2ccccc2c(=O)o1 |  | inactive
Cc1ccc(C(=O)Cl)cc1 |  | inactive
O=[N+]([O-])c1ccccc1 |  | inactive
ClC(Cl)c1ccccc1 |  | inactive
c1ccc(OP(Oc2ccccc2)Oc2ccccc2)cc1 |  | inactive
CCOP(=S)(OCC)SCn1nnc2ccccc2c1=O | 64.7 µM (active) | 
CC1=C(C(=O)Nc2ccccc2)S(=O)(=O)CCO1 | 44.3 µM (active) | 
